# ssDAF12 agonist: activators of S. stercoralis DAF-12 nuclear receptor | HEK293 ssDAF-12/GRIP1 lit1-tk-luc reporter, luminescence; % of 3 µM dafachronic acid response | activation, % at 6.8 µM | 370,000 tested, 1% active | AID 652126;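 active = activation above the mean over all tested compounds plus 3 SD, cut at about 0.9% in these data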;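 note: 0% = DMSO-only wells and 100% = 3 µM delta7-dafachronic acid wells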
# NF-kB neuron act: compounds increasing NF-kB expression in human neuronal cells; 190,000 tested, 1.6% active; NF-kB reporter expression; stronger effect = higher value; AID 1239; fold change at 12.5 µM; in the data active = fold change above about 3.3
# APP 5'UTR act: activates APP 5'UTR luciferase reporter; SH-SY5Y APP 5'UTR luciferase reporter, luminescence; zero percent = DMSO vehicle wells; activation, % at 2 µM; 190,000 tested, 1% active;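 active = activation above a set limit, based on mean plus 3 SD of controls, cut at about 140% in these data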
# hcDAF12 agonist: H. contortus DAF-12 activation, primary screen; AID 652067; activation, % at 6.8 µM; HEK293 hcDAF-12 lit1-tk-luc reporter, luminescence; 0% DMSO, 100% Δ7-dafachronic acid; 370,000 tested, 1.4% active;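 active = activation above the mean of all tested compounds plus 3 SD, cut at about 5.5% in these data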;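 note: 100% = response to 3 µM Δ7-dafachronic acid high control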
# hgDAF-12 ag: agonists of H. glycines DAF-12 nuclear receptor | HEK293 GAL4-hgDAF12 UAS-luciferase reporter, agonist luminescence; normalized to butyrate control | activation, % at 6.8 µM | 370,000 tested, 1.8% active | AID 687014;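 active = activation above a cutoff set at the mean of all screened compounds plus 3 SD, cut at about 10% in these data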;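 note: 0% = DMSO wells and 100% = sodium butyrate wells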
# The depositor's hits bear a star; . = no result given. Shown are actives, neighbours in structure and some others; about 3.4% of the full set was active somewhere.
SMILES,ssDAF12 agonist,NF-kB neuron act,APP 5'UTR act,hcDAF12 agonist,hgDAF-12 ag
O=C(CCc1ccccc1)Nc1cc2c(cc1Cl)OCCO2,1.2*,2.47,81.8,2.5,10.3
Cc1cccc(C)c1NC(=O)C(NC(=O)c1ccccn1)c1ccc([N+](=O)[O-])cc1 (centres undefined),-1.0,1.1,9.3,0.7,0.6
COc1ccccc1Nc1nc(-c2cccnc2)cs1,1.2*,.,.,2.0,11.7*
CCC(C)N(C(C)CC)S(=O)(=O)c1ccc2[nH]c(=O)oc2c1 (centres undefined),-0.2,.,.,-1.5,-2.3
CC(C)[C@H]1/C(=C/C2CC2)N2C(=O)C[C@@H](c3ccccc3)N=C2N1Cc1ccc2c(c1)OCO2,-1.6,.,.,-0.9,0.4
CC(C)N1CSC(=S)N(Cc2ccccc2)C1,-1.4,2.84,31.8,-1.6,0.6
COc1ccc(C(=O)CSc2nnc(-c3ccc(C(C)(C)C)cc3)n2C)cc1,-1.4,.,.,-3.4,3.9
Cc1cc(OCc2nc(-c3cccnc3)no2)c(C)cc1Br,-1.1,1.08,.,-1.5,1.1
CC1(C)N=C(N)N=C(N)N1c1ccccc1,-1.7,3.84*,-6.1,-0.7,0.2
Cc1ccc(N=CNc2ccc(C)cc2C)c(C)c1,1.8*,.,.,0.3,-1.0
O=C(Nc1ccc(NC(=O)c2ccccc2O)cc1)Nc1ccc(F)cc1F,1.6*,.,.,-0.6,-0.4
S=c1[nH]nc(Nc2cccc(Cl)c2)s1,0.0,.,16.3,1.1,3.2
S=C(Nc1ccccc1Cl)N1CCC(c2ccccc2)C1 (centres undefined),-0.5,3.37*,130.5,2.2,10.9*
O=C(Nc1ncc(Cc2cccc([N+](=O)[O-])c2)s1)c1ccco1,-1.3,1.15,46.8,-2.5,2.1
COC(=O)c1cc(-c2cc3ccccc3o2)c(=O)n2c1CCC2,-0.1,.,.,1.9,3.8
CCOC(=O)c1cc2c(s1)-c1ccccc1CC2,0.8,1.85,40.9,6.4*,4.8
Cc1cc2nn(-c3cccc4ccccc34)nc2cc1N,-0.4,0.92,70.0,1.6,2.8
COc1ccc(CN=Cc2c(O)[nH]c3ccccc23)cc1,-0.6,1.45,2.1,2.5,7.8
CCOC(=O)[C@@]12CCCC3=C1N(CCC3)C(=O)[C@H]2CC(=O)N1CCN(C(=O)C2CC2)CC1,-0.5,.,.,-2.9,0.6
O=C1CC(NNc2ccccc2)C(=O)N1c1ccccc1 (centres undefined),-0.5,1.28,7.8,6.3*,0.2
Cc1ccc2nc(-c3ccccc3)cn2c1,-2.5,0.96,2.7,-1.8,-7.4
CC(=O)c1ccc(NC(=O)c2ccc3nc(C)sc3c2)cc1,0.7,.,.,0.9,9.6
CCCCCCCCNS(=O)(=O)CC1NCc2ccccc21 (centres undefined),-0.4,.,.,0.6,2.8
O=C(c1cc2ccccc2o1)N1CCN(C/C=C/c2ccccc2)CC1,-1.3,.,.,-2.5,-1.8
O=C(Nc1ccc(CSc2ccccc2)cc1)c1ccccc1,-0.6,1.05,6.3,-0.1,1.1
SMILES,ssDAF12 agonist,NF-kB neuron act,APP 5'UTR act,hcDAF12 agonist,hgDAF-12 ag
COC(=O)c1ccc2nc(-c3ccc(F)cc3)c(CC3CCCCC3)n2c1,1.1*,.,.,4.2,5.5
Cc1cc(NC(=O)CSc2c[nH]c3ccccc23)no1,0.3,.,.,4.8,4.2
COC(=O)C12CCCN1C1C(=O)N(Cc3ccc(C(N)=O)cc3)CC1C2 (centres undefined),-0.9,.,.,-1.9,-0.5
CCCCc1c(C)c2ccc(OCC(C)=O)cc2oc1=O,0.5,1.92,133.2,4.3,11.4*
COc1ccc(Cc2nc(-c3cccs3)no2)cc1,-0.6,1.74,20.4,0.3,10.9*
N/C(=N\OC(=O)c1ccco1)c1cccc([N+](=O)[O-])c1,-0.2,1.41,38.2,5.3,13.1*
O=C(NCC(=O)N1CCCC(C(F)(F)F)C1)c1ccccc1Br (centres undefined),1.3*,.,.,3.7,0.9
COC(=O)c1c(-c2cccnc2)csc1NC(=O)c1cc(C)on1,0.2,3.13,130.0,6.5*,6.7
Cc1ncoc1C(=O)Nc1ncc([N+](=O)[O-])s1,-0.5,2.44,78.2,3.4,11.9*
Cc1sc(NC(=O)c2ccco2)c(CN2CCN(Cc3ccccc3)CC2)c1C,-1.0,0.98,-1.0,-1.1,3.3
Cc1ccc(OCCn2nnc3ccccc32)cc1C,-0.8,.,.,3.0,12.6*
Nn1c(SCc2cccc3ccccc23)nnc1-c1cc(-c2ccc(Cl)cc2)n[nH]1,-1.6,.,.,-3.0,1.6
CC[n+]1c(/C=C/c2c[nH]c3ccccc23)ccc2cc(C)ccc21,-2.4,0.85,6.1,-4.5,-5.7
CCOc1ccc(NC(=O)c2cnccn2)cc1,-0.4,3.28,149.6*,2.2,8.9
CC1CCN(C(=O)COc2ccc3ccccc3c2Br)CC1,0.0,.,.,-0.2,0.7
CCSc1nnc2nc3[nH]c4c(C)cccc4c3nn12,1.5*,2.03,84.2,3.5,5.9
CCCC(O)(CCC)C(=O)NN(C(=O)CCl)c1ccccc1,-1.5,7.16*,-0.6,-2.0,-1.2
CC1Cc2ccccc2N1C(=O)c1cc2cccnc2n(C)c1=O (centres undefined),-0.1,.,.,5.6*,3.0
O=C(CSc1nnc(-c2cnccn2)n1-c1ccccc1)c1ccc(F)cc1,-0.6,.,.,-0.7,-2.9
N#Cc1ccc(Nc2ccccc2)c(N)c1,-1.1,0.93,6.8,-2.4,1.3
O=C(c1ccco1)N(Cc1ccc(Cl)cc1)Cc1ccco1,-0.2,.,.,5.7*,2.7
C[C@@H]1[C@H](c2ccccc2)OC(O)([C@H](Cc2ccccc2)NC(=O)OC(C)(C)C)CN1C (some centres undefined),-1.6,.,.,-1.3,2.6
Cc1cc(C)n(-c2nnc3c4ccccc4n(C)c3n2)n1,-0.8,.,.,1.8,10.5*
C=CCn1c(COc2ccccc2)nnc1SCC(=O)c1ccc(-c2ccccc2)cc1,-1.4,.,.,0.7,-0.7
Cc1cc(=O)nc2c3ccccc3n(CC(=O)NC(C)c3ccc4c(c3)OCCO4)n12 (centres undefined),0.3,.,.,6.0*,0.3
Fc1ccccc1NC(=S)N1CCC(c2ccccc2)C1 (centres undefined),0.0,2.49,60.8,1.8,3.1
CSCCC(NC(=O)COc1cccc2ccccc12)C(=O)O (centres undefined),1.0*,.,.,-0.6,-2.6
CN1C[C@]2(C=C3CCCCC3n3c(=O)n(-c4ccccc4)c(=O)n32)N(C(=O)OCc2ccccc2)C1=NC(=O)c1ccccc1 (some centres undefined),-0.6,.,.,-1.6,-1.0
CCc1ccc2nc(N3C(=O)C(O)=C(C(=O)c4ccco4)C3c3cccs3)sc2c1 (centres undefined),.,2.59,158.4*,.,.
COc1cc(C=Nn2c(-c3cc(C)[nH]n3)n[nH]c2=S)cc(Br)c1O,-1.8,.,.,0.3,-0.2
